This is an account of results in the supplement of paper PMC10849652.

Targets with a hit are over-represented here; the source holds about 7,900 in all. About 0.6% of all pairs of compound and target were hits.

Sequence of UniProt P13473 (P13473 whole entry, looked up): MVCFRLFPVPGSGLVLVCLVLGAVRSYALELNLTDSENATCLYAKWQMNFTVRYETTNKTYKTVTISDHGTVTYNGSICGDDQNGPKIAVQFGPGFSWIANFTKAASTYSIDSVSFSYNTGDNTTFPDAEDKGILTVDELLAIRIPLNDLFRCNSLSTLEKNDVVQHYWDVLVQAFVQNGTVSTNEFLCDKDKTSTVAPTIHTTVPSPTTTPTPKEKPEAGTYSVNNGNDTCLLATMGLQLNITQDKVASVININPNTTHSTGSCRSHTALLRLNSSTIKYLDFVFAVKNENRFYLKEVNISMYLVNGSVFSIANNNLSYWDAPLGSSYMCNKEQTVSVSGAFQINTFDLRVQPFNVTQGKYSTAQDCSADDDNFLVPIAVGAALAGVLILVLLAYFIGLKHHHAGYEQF
Sequence of UniProt P01130 (P01130 whole entry, looked up): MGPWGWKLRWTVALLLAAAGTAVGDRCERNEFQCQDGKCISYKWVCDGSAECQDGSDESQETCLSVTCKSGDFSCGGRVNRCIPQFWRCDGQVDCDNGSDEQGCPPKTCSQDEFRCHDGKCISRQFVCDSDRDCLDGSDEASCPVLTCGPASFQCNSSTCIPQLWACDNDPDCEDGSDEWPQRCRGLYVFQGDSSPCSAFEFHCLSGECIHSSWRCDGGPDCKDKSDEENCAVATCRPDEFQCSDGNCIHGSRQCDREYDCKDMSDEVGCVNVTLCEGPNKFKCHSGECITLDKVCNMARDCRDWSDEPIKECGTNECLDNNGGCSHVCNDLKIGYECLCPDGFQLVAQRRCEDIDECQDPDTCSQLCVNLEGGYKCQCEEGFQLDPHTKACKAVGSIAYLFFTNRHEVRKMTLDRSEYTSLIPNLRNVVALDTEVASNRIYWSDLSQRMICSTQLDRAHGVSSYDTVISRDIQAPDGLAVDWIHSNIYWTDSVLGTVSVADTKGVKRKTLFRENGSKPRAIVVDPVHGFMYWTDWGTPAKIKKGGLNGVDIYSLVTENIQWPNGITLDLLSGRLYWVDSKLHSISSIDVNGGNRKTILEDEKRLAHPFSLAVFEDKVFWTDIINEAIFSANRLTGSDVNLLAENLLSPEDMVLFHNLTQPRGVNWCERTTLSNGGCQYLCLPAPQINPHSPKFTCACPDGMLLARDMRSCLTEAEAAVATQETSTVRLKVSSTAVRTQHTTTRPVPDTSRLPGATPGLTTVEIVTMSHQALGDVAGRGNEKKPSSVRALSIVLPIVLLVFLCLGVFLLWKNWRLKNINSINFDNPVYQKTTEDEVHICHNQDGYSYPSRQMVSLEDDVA
Sequence of UniProt O43513 (O43513 whole entry, looked up): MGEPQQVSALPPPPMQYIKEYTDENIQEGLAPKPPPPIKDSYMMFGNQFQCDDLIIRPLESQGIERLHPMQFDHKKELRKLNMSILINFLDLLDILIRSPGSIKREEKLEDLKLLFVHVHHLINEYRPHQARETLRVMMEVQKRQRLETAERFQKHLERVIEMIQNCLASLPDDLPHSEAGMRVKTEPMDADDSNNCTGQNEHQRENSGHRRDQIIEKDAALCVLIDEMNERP
Sequence of UniProt Q14681 (Q14681 whole entry, looked up): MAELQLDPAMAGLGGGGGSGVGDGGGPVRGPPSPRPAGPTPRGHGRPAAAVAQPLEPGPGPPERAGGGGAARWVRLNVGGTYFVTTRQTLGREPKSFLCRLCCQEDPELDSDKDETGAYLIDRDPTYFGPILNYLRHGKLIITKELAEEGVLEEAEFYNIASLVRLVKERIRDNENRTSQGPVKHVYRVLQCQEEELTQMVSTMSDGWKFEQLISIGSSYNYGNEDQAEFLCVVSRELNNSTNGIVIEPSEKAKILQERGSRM
Sequence of UniProt Q03252 (Q03252 whole entry, looked up): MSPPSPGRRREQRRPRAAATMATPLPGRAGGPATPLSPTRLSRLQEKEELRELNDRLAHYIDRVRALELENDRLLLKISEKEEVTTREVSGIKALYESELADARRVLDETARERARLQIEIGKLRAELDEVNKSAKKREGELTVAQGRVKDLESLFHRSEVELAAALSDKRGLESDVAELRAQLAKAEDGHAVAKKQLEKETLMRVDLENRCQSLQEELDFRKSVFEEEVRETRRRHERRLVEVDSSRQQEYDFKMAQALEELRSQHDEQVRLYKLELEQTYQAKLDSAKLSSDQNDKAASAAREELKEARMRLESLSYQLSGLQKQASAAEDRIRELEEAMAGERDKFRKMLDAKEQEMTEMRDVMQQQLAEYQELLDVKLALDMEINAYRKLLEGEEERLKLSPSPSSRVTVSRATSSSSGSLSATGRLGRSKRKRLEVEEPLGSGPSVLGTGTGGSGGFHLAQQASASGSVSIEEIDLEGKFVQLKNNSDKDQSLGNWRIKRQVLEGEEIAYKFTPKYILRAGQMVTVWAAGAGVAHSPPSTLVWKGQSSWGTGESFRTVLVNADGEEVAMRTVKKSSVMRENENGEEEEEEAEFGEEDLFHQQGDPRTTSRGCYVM
Sequence of UniProt Q96GX5 (Q96GX5 whole entry, looked up): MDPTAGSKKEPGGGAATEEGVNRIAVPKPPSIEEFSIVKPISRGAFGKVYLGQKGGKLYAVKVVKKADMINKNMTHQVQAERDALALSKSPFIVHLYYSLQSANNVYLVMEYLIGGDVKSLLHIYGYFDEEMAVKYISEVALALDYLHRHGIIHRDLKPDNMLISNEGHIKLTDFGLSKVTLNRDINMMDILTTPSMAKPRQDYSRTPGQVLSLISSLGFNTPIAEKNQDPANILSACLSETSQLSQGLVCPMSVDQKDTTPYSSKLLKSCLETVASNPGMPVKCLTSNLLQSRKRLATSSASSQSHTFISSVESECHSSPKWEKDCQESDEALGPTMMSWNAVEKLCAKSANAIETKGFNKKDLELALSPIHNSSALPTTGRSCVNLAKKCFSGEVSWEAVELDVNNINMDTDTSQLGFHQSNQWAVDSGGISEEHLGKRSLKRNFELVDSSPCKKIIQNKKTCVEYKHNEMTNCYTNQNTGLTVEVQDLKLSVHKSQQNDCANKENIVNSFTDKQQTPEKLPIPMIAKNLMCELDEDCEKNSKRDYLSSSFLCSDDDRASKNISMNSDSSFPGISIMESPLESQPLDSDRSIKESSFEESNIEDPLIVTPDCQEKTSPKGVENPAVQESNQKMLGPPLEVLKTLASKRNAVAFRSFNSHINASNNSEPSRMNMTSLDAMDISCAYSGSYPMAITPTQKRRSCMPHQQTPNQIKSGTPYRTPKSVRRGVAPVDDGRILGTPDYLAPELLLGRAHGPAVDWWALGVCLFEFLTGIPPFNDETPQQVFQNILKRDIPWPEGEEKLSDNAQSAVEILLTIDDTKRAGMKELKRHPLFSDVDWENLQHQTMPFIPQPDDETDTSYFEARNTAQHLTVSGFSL
Sequence of UniProt A4D2B0 (A4D2B0 whole entry, looked up): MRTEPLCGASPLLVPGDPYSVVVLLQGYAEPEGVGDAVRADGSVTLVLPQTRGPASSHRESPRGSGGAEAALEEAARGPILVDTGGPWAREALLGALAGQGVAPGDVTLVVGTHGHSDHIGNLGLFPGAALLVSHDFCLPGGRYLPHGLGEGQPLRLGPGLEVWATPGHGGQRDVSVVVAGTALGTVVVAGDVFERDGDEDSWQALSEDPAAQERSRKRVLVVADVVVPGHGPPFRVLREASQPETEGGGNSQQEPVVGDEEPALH
Sequence of UniProt Q8IWA4 (Q8IWA4 whole entry, looked up): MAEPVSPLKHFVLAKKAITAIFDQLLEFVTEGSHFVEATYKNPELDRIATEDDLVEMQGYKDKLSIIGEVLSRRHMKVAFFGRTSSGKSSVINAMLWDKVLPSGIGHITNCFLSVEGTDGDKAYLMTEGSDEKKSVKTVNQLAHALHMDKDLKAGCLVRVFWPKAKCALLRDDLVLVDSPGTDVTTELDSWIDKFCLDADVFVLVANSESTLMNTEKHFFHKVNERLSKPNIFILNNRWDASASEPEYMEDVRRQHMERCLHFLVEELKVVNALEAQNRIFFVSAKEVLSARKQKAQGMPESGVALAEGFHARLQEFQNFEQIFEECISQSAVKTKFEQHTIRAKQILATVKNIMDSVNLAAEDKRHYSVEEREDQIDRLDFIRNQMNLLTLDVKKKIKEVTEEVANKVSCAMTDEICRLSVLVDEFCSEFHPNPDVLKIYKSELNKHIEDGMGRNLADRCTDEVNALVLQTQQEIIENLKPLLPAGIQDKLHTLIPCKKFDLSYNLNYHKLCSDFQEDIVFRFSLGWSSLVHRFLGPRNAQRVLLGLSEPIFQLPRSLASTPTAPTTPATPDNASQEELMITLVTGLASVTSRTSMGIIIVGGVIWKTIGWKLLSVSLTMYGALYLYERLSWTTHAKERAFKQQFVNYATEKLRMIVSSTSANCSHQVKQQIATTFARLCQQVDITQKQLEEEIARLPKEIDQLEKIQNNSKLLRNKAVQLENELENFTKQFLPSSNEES
Sequence of UniProt O43766 (O43766 whole entry, looked up): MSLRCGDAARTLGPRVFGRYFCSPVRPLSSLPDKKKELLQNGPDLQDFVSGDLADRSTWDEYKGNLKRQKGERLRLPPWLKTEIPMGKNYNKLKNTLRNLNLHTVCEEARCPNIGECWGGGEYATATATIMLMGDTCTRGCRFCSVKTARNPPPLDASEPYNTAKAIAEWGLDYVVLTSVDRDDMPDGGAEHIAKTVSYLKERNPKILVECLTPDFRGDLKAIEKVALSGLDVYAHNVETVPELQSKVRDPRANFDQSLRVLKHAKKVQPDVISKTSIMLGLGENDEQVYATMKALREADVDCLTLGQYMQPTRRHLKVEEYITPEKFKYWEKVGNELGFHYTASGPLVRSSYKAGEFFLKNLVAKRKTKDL
Sequence of UniProt P43362 (P43362 whole entry, looked up): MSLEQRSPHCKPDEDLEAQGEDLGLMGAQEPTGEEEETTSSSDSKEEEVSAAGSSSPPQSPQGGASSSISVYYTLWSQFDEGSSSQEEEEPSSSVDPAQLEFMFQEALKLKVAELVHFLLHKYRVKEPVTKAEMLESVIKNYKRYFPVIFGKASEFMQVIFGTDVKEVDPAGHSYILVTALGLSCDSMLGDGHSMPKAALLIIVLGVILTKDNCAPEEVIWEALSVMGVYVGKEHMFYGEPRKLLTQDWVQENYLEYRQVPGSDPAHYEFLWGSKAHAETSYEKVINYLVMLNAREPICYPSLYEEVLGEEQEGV

Compound in the assay: c1ccc([C@@H]2C[C@H]2NC2CCNCC2)cc1
Description: log2 fold change, soluble protein after heating vs DMSO (PISA); higher = thermal stabilisation; K562 cells, 10 uM, 30 min; active = over 0.2 and 3.5 SD of the protein, either way, in both replicates (recomputed). The procedure, abridged: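 Aliquots of K562 cells (2×10^6 cells/mL) treated with 10 μM compound for 30 min were heated for 3 min over 48°C-58°C. After pooling and extraction in PBS with 0.5% NP-40 at 4°C, soluble protein from a 21,000xg, 90 min spin was quantified by TMTpro 16plex LC-MS/MS with channel sums equalised. Thermal stability is expressed against control samples, from duplicates, as a log2 fold change.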
Turning to KCTD2 (UniProt Q14681), the log2 fold change is 0.158 (inactive).

As for MED8 isoform 2 (UniProt Q96G25), the log2 fold change is 0.039 (inactive).

In the case of KDM5D isoform 3 (UniProt Q9BY66), the log2 fold change was 0.037 (inactive).

KTN1 (UniProt Q86UP2): the log2 fold change was 0.001 (inactive).

IGF2BP2 (UniProt Q9Y6M1): the log2 fold change was 0.019 (inactive).

As for ITM2C (UniProt Q9NQX7), the log2 fold change is -0.121 (inactive).

Take MASTL (UniProt Q96GX5): the log2 fold change was -0.02 (inactive).

For LMNB2 (UniProt Q03252), the log2 fold change was 0.053 (inactive).

Consider KIF3A (UniProt Q9Y496), for which the log2 fold change was 0.002 (inactive).

As for IGF2R (UniProt P11717), the log2 fold change is -0.002 (inactive).

On to MAGEA9 (UniProt P43362), for which the log2 fold change is -0.067 (inactive).

Consider LONP2 (UniProt Q86WA8), for which the log2 fold change was -0.147 (inactive).

Consider MFN2 (UniProt O95140), for which the log2 fold change is 0.001 (inactive).

In the case of MGST3 (UniProt O14880), the log2 fold change was 0.054 (inactive).

For MDN1 (UniProt Q9NU22), the log2 fold change was -0.049 (inactive).

In the case of KDM3B (UniProt Q7LBC6), the log2 fold change was 0.071 (inactive).

For the target LRBA (UniProt P50851), the log2 fold change is -0.023 (inactive).

In the case of MAPKAPK2 (UniProt P49137), the log2 fold change was -0.056 (inactive).

As for KIF13A (UniProt Q9H1H9), the log2 fold change was -0.027 (inactive).

On to LAMP2 (UniProt P13473), for which the log2 fold change is 0.074 (inactive).

MFF (UniProt Q9GZY8): the log2 fold change was -0.001 (inactive).

For the target METTL18 (UniProt O95568), the log2 fold change is 0.028 (inactive).

For the target LDLR (UniProt P01130), the log2 fold change is 0.062 (inactive).

Turning to LAMP2 isoform 2 (UniProt P13473), the log2 fold change is 0.007 (inactive).

Regarding LIAS (UniProt O43766), the log2 fold change is 0.05 (inactive).

For MED7 (UniProt O43513), the log2 fold change was 0.076 (inactive).

Take LUC7L3 (UniProt O95232): the log2 fold change is 0.028 (inactive).

With MBLAC1 (UniProt A4D2B0), the log2 fold change was -0.029 (inactive).

As to INPP5B (UniProt P32019), the log2 fold change was -0.035 (inactive).

For the target MCL1 (UniProt Q07820), the log2 fold change is 0.073 (inactive).

For MAP2K3 isoform 3 (UniProt P46734), the log2 fold change was 0.016 (inactive).

Regarding LARP4B (UniProt Q92615), the log2 fold change is -0.014 (inactive).

LTN1 isoform 3 (UniProt O94822): the log2 fold change is -0.005 (inactive).

In the case of LYPLA2 (UniProt O95372), the log2 fold change is -0.08 (inactive).

As to LNPEP (UniProt Q9UIQ6), the log2 fold change is 0.046 (inactive).

In the case of MFN1 (UniProt Q8IWA4), the log2 fold change was -0.01 (inactive).

As for LMBRD1 (UniProt Q9NUN5), the log2 fold change was 0.039 (inactive).

LEMD2 (UniProt Q8NC56): the log2 fold change is 0.005 (inactive).
